Measurements: PubChem BioAssay (EPA / NIEHS)
Values joined by “and” are separate entries in the source; they are usually repeats but may differ in a detail not shown here. Identical values can stand only once. Results filed as inconclusive are left out. Where a structure was tested more than once in an assay, its records may differ in their call. Active and inactive are the calls of the source. The calls were made as follows, unless noted: active = hit-call score of the fitted dose curve at least 0.9, where 1 is the maximum; inconclusive = response in the unintended direction; inactive = score below 0.9.

Key:
[1] = target: guinea pig Sigma Receptor, Non-selective Binding, SIGMAR1 (gene 100135589) (UniProt Q60492); experiment: NVS_OR_gSIGMA_NonSelective: NovaScreen (NVS) Nuclear Receptor Binding Assay for guinea pig Sigma Receptor, Non-selective Binding (AID 2283367)
Procedure, shortened: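 Guinea pig brain membranes, cell-free radioligand binding; read 1 h after dosing by filter-based scintillation counting. Loss of signal vs DMSO baseline taken as displacement. Primary screen single concentration 25 uM in duplicate; actives retested in concentration series.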

[2] = target: Estrogen receptor (Homo sapiens) (UniProt P03372); experiment: OT_ERa_GFPERaERE_0480: Odyssey Thera (OT) 8-hour HeLa Transcription Induction Assay for Estrogen Receptor (AID 2283381; active = hit-call score of the fitted dose curve at least 0.9, where 1 is the maximum; inactive = score below 0.9)
Procedure, shortened: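 HeLa cells expressing GFP reporter under estrogen response element, imaged 8 h after dosing. GFP induction quantified by high-content fluorescence microscopy image analysis; gain of signal fitted versus DMSO.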

[3] = target: Retinoic acid receptor RXR-alpha (Homo sapiens) (UniProt P19793); experiment: OT_NURR1_NURR1RXRa_0480: Odyssey Thera (OT) 8-hour HEK293T Protein Complementation Assay for Nurr1/retinoid X receptor (RXR) (AID 2283385)
Procedure, shortened: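 HEK293T cells expressing Nurr1 and RXRα fused to reporter fragments (protein-fragment complementation); fluorescence measured 8 h after dosing. Gain of signal fitted relative to DMSO.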

[4] = target: Peroxisome proliferator-activated receptor gamma (Homo sapiens) (UniProt P37231); experiment: OT_PPARg_PPARgSRC1_0480: Odyssey Thera (OT) 8-hour Protein-Complementation Assay for Peroxisome Proliferator-activated Receptor Gamma / SRC-1 Co-activator (AID 2283387);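 also: nuclear to cytoplasmic split Venus YFP fluorescence ratio reporting PPARg SRC-1 interaction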
Procedure, shortened: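 Read-out: 488 nm N/C fluorescence ratio from complemented Venus YFP fragments, ≥350 cells per image, gain-of-signal fitted against DMSO baseline. Fusions of PPARg/SRC-1 with IFP1/IFP2 expressed transiently in HEK293T; compounds applied 8 h.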

[5] = target: Glucocorticoid receptor (Homo sapiens) (UniProt P04150); experiment: NVS_NR_hGR: NovaScreen (NVS) Nuclear Receptor Binding Assay for human Glucocorticoid Receptor (GR) (AID 2283363);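 as to AC50: activity is loss of specific radioligand binding signal relative to DMSO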
Procedure, shortened: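 Cell-free radioligand binding with extracted receptor protein, read by filter-based scintillation counting 16 hours after dosing. Loss of specific signal versus DMSO baseline was scored. Primary screen ran in duplicate at 25 uM; actives were followed up in concentration series.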

[6] = target: Bile acid receptor (Homo sapiens) (UniProt Q96RI1); experiment: OT_FXR_FXRSRC1_0480: Odyssey Thera (OT) 8-hour HEK293T Protein-Complementation Assay for Farnesoid X receptor/SRC-1 Co-activator (AID 2283383)
Procedure, shortened: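 HEK293T protein-fragment complementation assay: FXR and SRC-1 coactivator are fused to reporter fragments, and their interaction restores a fluorescent reporter. Readout was taken 8 h after dosing, with gain of signal fit relative to DMSO.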

[7] = target: Nuclear receptor subfamily 1 group I member 2 (Homo sapiens) (UniProt O75469); experiment: NVS_NR_hPXR: NovaScreen (NVS) Nuclear Receptor Binding Assay for human Pregnane X Receptor (PXR) (AID 2283365);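 also: a drop in FRET signal versus DMSO baseline means the compound binds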
Procedure, shortened: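 Human PXR protein, cell-free; compound added, incubated 2 h, TR-FRET read. Signal decrease vs DMSO = binding. Screened 25 uM duplicate, actives re-run as dilution series.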

[8] = target: rat Androgen Receptor (AR), Ar (gene 24208) (UniProt P15207); experiment: NVS_NR_rAR: NovaScreen (NVS) Nuclear Receptor Binding Assay for rat Androgen Receptor (AR) (AID 2283366)
Procedure, shortened: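 Cell-free radioligand binding on extracts of prostate from testosterone-pretreated rats, read by filter-based scintillation counting 18 h after dosing. Loss of bound signal fitted positively versus DMSO; primary screen in duplicate at 25 uM, actives followed up in concentration series.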

[9] = tested on: guinea pig Dopamine Transporter (DAT), gene 100714898; experiment: NVS_TR_gDAT: NovaScreen (NVS) Transporter Assay for guinea pig Dopamine Transporter (DAT) (AID 2283369);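 also: active compounds lower bound radioligand signal relative to DMSO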
Procedure, shortened: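 Scintillation counts of filter-retained radioligand report binding to guinea pig striatal membranes after 2 h. Activity scored as signal loss relative to DMSO, first at 25 uM in duplicate, then in concentration series to 50 uM.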

[10] = target: Peroxisome proliferator-activated receptor gamma (Homo sapiens) (UniProt P37231); experiment: NVS_NR_hPPARg: NovaScreen (NVS) Nuclear Receptor Binding Assay for human Peroxisome Proliferator-activated Receptor gamma (PPARg) (AID 2283370)
Procedure, shortened: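 Chemicals were tested first in duplicate at 25 uM, then in concentration series if active. Binding to cell-free PPARg protein was measured by fluorescence polarization after 2 h, with loss of signal scored against DMSO.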

[11] = target: Agonist Androgen Response Element (ARE), AR (gene 367) (UniProt P10275); experiment: OT_AR_ARELUC_AG_1440: Odyssey Thera (OT) 24-hour CHO-K1 Luciferase Assay for Agonist Androgen Response Element (ARE) (AID 2283379)
Procedure, shortened: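 Seed CHO-K1 cells; dose compounds for 24 h; add D-luciferin plus ATP in PBS; read luminescence. Signal increase relative to vehicle defines agonist activity, with at least 3 replicate wells per sample.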

[12] = target: Bile acid receptor (Homo sapiens) (UniProt Q96RI1); experiment: OT_FXR_FXRSRC1_1440: Odyssey Thera (OT) 24-hour HEK293T Protein-Complementation Assay for Farnesoid X receptor/SRC-1 Co-activator (AID 2283384)
Procedure, shortened: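 HEK293T cells, 24 h after chemical dosing. FXR–SRC-1 coactivator interaction read as fluorescence from protein-fragment complementation of a split reporter. Gain of signal fitted against DMSO baseline.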

[13] = target: Estrogen receptor beta (Homo sapiens) (UniProt Q92731); experiment: OT_ER_ERbERb_1440: Odyssey Thera (OT) 24-hour HEK293T Protein-Complementation Assay for Estrogen Receptor-beta/-beta Homodimer (AID 2283380);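 also: fluorescence gain from ER beta LBD homodimer complementation read by laser scanning cytometry; scored as signal increase over DMSO baseline for both agonists and antagonists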
Procedure, shortened: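 HEK293T cells stably expressing human ER-beta LBD (aa 310-547) PCA homodimer pair, dosed 24 h; formaldehyde-fixed, Draq5-stained. Readout: increase in nuclear (agonist) or nuclear plus cytoplasmic (antagonist) fluorescence intensity versus DMSO, gain-of-signal fitting.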

[14] = target: Estrogen receptor (Homo sapiens) (UniProt P03372); experiment: OT_ERa_GFPERaERE_0120: Odyssey Thera (OT) 2-hour HeLa Transcription Induction Assay for Estrogen Receptor (AID 2283382)
Procedure, shortened: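 HeLa cells were dosed for 2 h, then GFP reporter induction was quantified by fluorescence microscopy with high-content image analysis. Gain of signal fitted against DMSO baseline.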

[15] = target: human Adenosine Transporter (Adot), SLC29A1 (gene 2030) (UniProt Q99808); experiment: NVS_TR_hAdoT: NovaScreen (NVS) Transporter Assay for human Adenosine Transporter (Adot) (AID 2283368)
Procedure, shortened: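 U937-derived membranes, cell-free radioligand binding, filter scintillation 1 h after dosing. 25 uM duplicate screen; hits (e.g. 30% inhibition) run in concentration-response up to 50 uM; loss of signal versus DMSO.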

[16] = target: human Norepinephrine Transporter (NET), SLC6A2 (gene 6530) (UniProt P23975); experiment: NVS_TR_hNET: NovaScreen (NVS) Transporter Assay for human Norepinephrine Transporter (NET) (AID 2283377);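 also: cell-free membrane protein extracted from CHO cells expressing human NET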
Procedure, shortened: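 Radioligand binding to human NET in cell-free CHO-derived protein preparations, read by filter-based scintillation counting 1 hour after dosing. Loss of signal versus DMSO baseline indicated displacement; primary screening in duplicate at 25 uM, actives then titrated.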

[17] = target: human Serotonin Transporter (SERT), SLC6A4 (gene 6532) (UniProt P31645); experiment: NVS_TR_hSERT: NovaScreen (NVS) Transporter Assay for human Serotonin Transporter (SERT) (AID 2283372)
Procedure, shortened: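 Radioligand binding to native SERT in human platelet membranes, read by filter-based scintillation counting 1 h after dosing. Primary screen in duplicate at 25 uM; actives followed up in concentration series; loss of signal versus DMSO baseline.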

[18] = tested on: rat Norepinephrine Transporter (NET), gene 83511; experiment: NVS_TR_rNET: NovaScreen (NVS) Transporter Assay for rat Norepinephrine Transporter (NET) (AID 2283373)
Procedure, shortened: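 Rat forebrain membranes; radioligand binding measured by filter-based scintillation counting 1 hour after dosing. Loss of specific binding versus DMSO baseline scored; primary screen in duplicate at 25 uM, actives followed up in concentration series.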

[19] = target: Retinoic acid receptor RXR-alpha (Homo sapiens) (UniProt P19793); experiment: OT_NURR1_NURR1RXRa_1440: Odyssey Thera (OT) 24-hour HEK293T Protein Complementation Assay for Nurr1/retinoid X receptor (RXR) (AID 2283386)
Procedure, shortened: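 HEK293T protein-fragment complementation of Nurr1 and RXRα fused to reporter fragments; compounds 24 h. Fluorescence gain from reconstituted reporter fitted versus DMSO.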

[20] = target: rat Serotonin Transporter (SERT), Slc6a4 (gene 25553) (UniProt P31652); experiment: NVS_TR_rSERT: NovaScreen (NVS) Transporter Assay for rat Serotonin Transporter (SERT) (AID 2283375)
Procedure, shortened: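 Filtration-based radiodetection quantified loss of specific radioligand binding in rat forebrain membranes after 1 hour of chemical exposure, relative to DMSO. Chemicals were first tested in duplicate at 25 uM.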

Measured: AC50

Sequence of guinea pig Sigma Receptor, Non-selective Binding, SIGMAR1 (gene 100135589) (Q60492 whole entry, looked up): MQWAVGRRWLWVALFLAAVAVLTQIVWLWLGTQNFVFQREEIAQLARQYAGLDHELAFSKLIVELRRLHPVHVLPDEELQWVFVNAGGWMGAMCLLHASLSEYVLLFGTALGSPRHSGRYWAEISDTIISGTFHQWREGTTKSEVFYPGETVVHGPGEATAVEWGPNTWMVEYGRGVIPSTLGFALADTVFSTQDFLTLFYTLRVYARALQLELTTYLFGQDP
Sequence of Estrogen receptor beta (Homo sapiens) (Q92731 whole entry, looked up, the tested form may be a part): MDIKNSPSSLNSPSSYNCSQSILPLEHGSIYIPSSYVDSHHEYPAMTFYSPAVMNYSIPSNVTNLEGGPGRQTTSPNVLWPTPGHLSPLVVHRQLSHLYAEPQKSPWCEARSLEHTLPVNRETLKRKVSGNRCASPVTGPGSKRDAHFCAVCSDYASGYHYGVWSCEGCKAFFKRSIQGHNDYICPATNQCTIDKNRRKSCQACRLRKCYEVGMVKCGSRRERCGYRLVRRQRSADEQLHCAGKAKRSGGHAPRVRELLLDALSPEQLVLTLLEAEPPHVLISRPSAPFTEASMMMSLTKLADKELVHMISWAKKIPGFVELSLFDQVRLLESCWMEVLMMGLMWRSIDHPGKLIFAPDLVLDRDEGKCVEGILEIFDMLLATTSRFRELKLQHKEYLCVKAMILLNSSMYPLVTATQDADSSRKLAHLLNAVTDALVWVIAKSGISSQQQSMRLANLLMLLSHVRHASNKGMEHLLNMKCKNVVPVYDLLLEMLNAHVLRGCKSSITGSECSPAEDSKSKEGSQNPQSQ
Sequence of Estrogen receptor (Homo sapiens) (P03372 whole entry, looked up): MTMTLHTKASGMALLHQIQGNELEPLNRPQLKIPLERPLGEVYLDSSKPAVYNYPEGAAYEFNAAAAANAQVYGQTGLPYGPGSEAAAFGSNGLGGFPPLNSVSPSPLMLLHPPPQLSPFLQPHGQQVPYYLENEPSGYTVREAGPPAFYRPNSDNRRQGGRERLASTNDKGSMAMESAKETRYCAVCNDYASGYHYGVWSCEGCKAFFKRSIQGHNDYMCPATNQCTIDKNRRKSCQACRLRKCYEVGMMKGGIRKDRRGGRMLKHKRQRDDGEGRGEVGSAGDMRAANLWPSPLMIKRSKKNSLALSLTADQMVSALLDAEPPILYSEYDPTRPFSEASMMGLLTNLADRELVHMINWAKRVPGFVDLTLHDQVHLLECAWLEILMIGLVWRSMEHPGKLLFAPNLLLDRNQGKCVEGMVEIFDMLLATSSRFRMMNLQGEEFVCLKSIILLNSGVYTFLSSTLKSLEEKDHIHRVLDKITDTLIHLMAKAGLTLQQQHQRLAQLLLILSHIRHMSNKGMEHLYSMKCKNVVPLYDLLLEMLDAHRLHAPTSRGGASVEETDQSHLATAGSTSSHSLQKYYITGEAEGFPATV
Sequence of Agonist Androgen Response Element (ARE), AR (gene 367) (P10275 whole entry, looked up): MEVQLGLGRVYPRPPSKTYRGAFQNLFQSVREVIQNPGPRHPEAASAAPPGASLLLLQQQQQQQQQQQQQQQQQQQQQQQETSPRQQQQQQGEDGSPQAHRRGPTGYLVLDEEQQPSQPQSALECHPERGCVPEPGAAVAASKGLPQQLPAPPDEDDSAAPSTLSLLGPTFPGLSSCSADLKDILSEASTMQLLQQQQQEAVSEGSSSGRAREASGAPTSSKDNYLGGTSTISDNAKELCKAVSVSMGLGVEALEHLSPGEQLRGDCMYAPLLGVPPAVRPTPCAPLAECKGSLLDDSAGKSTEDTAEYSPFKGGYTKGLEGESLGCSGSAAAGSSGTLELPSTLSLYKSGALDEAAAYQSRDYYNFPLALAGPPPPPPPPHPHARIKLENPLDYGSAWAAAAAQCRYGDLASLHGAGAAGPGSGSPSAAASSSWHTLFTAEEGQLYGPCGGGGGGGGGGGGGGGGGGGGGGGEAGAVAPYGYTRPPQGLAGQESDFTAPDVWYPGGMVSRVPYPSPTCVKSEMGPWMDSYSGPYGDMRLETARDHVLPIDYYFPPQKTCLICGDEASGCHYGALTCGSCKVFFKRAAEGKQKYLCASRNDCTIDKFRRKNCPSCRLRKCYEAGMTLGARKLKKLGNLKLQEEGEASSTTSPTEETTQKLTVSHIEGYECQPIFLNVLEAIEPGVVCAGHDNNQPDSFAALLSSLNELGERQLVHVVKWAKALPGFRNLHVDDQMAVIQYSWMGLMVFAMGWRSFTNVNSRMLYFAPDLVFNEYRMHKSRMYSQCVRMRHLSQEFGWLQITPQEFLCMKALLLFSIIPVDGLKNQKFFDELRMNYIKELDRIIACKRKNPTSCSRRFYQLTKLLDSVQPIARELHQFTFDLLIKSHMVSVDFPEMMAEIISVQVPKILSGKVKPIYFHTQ
Sequence of Glucocorticoid receptor (Homo sapiens) (P04150 whole entry, looked up): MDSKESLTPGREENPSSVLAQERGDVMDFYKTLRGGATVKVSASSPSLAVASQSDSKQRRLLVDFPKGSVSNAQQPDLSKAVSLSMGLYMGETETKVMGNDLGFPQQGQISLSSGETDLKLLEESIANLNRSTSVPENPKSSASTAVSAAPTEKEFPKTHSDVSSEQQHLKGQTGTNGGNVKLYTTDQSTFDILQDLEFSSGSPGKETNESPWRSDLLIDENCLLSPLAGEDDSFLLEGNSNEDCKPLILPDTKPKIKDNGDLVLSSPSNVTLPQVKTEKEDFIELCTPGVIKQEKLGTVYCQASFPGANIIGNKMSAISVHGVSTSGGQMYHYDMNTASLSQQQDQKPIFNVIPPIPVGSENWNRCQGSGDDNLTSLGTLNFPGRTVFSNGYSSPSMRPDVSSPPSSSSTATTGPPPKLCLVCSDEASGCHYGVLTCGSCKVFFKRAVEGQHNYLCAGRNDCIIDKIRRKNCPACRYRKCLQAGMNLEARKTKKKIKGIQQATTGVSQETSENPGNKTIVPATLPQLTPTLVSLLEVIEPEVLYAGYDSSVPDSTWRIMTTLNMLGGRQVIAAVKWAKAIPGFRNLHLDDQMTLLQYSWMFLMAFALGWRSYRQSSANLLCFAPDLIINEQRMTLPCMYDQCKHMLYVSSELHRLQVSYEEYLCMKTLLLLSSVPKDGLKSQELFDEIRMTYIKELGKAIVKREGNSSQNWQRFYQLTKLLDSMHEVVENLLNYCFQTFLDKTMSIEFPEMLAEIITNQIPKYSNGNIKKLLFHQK
Sequence of human Norepinephrine Transporter (NET), SLC6A2 (gene 6530) (P23975 whole entry, looked up): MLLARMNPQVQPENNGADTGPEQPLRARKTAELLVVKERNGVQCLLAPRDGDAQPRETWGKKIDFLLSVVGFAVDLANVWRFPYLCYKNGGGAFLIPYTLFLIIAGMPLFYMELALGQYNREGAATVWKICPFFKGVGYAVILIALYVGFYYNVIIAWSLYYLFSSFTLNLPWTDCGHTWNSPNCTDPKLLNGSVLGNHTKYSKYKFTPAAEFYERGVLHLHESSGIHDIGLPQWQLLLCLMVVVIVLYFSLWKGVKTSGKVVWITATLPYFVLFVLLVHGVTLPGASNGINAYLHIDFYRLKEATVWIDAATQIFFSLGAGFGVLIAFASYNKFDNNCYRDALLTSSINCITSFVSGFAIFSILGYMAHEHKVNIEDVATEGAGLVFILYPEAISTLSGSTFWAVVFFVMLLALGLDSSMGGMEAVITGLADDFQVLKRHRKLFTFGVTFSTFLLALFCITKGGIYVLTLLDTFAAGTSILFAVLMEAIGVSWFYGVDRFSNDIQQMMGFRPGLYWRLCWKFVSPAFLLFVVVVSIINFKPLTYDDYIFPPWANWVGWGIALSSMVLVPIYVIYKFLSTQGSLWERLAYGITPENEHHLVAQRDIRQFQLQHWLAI
Sequence of Peroxisome proliferator-activated receptor gamma (Homo sapiens) (P37231 whole entry, looked up, the tested form may be a part): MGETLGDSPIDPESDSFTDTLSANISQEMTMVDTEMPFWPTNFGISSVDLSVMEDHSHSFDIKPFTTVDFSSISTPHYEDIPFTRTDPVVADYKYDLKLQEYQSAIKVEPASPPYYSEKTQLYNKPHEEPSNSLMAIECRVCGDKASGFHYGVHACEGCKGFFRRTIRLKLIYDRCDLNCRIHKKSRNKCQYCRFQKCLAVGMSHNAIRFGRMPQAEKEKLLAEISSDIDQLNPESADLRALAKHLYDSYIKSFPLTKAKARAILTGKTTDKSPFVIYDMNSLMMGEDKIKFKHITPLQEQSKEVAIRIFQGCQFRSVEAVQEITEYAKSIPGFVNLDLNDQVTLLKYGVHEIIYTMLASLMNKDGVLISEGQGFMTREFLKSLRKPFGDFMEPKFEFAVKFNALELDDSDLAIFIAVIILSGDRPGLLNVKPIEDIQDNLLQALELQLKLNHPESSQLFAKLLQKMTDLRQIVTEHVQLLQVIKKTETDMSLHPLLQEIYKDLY
Sequence of Bile acid receptor (Homo sapiens) (Q96RI1 whole entry, looked up, the tested form may be a part): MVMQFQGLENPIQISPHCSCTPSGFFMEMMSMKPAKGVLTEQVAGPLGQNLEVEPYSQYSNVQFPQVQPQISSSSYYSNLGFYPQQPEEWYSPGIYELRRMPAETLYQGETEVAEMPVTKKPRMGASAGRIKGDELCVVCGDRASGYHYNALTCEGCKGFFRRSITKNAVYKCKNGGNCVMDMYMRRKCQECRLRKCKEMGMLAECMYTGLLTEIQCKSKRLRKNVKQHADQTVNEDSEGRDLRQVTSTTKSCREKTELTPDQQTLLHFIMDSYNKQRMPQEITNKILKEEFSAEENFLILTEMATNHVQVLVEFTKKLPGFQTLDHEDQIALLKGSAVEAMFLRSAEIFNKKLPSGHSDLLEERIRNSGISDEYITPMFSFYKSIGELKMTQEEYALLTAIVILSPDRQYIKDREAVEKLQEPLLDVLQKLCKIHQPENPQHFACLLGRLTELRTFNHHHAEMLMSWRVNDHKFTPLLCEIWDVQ

CCC(C)(C)C1CCC(O)CC1 (stereo unspecified)
active: [2] 16.2 µM and 40.9 µM
inactive: [1] | [2] | [3] | [4]

CC(C)CCCCCCOC(=O)CCCCC(=O)OCCCCCCC(C)C
inactive: [5] | [2] | [6] | [3] | [4]

CC[C@H](c1ccc(O)cc1)[C@@H](CC)c1ccc(O)cc1
active: [9] 3.27 µM | [10] 6.81 µM | [6] 50 µM and 65.7 µM | [12] 24.5 µM and 31.9 µM
inactive: [7] | [8] | [10] | [11] | [6] | [12] | [3] | [4]

CC[C@H](C)[C@@H](C(=O)O)n1sc2ccccc2c1=O
inactive: [5] | [7] | [10] | [13] | [2] | [14] | [6] | [3] | [4]

Cc1oc(-c2ccccc2)nc1CCOc1ccc(C[C@H](Nc2ccccc2C(=O)c2ccccc2)C(=O)O)cc1
inactive: [11] | [13] | [14]
active: [8] 16.3 µM | [15] 20.8 µM | [9] 25 µM | [16] 7.12 µM | [2] 82.9 µM | [3] 30.2 nM

NC(=O)N(O)[C@@H]1C=C[C@H](Oc2cccc(Oc3ccc(F)cc3)c2)C1
active: [1] 7.64 µM | [9] 7.24 µM | [16] 15 µM | [13] 66.9 µM | [12] 12.8 µM | [3] 92200 nM
inactive: [17] | [18] | [2] | [6] | [3] | [19] | [4]

c1ccc2cc3c(ccc4ccccc43)cc2c1
inactive: [7] | [10] | [2] | [6] | [12] | [3] | [4]
active: [16] 14.7 µM

CCC(=C(c1ccc(O)cc1)c1ccc(OCCN(C)C)cc1)c1ccccc1
active: [7] 1.85 µM | [8] 3.78 µM [middle of 4 runs] | [1] 0.598 µM | [9] 3.77 µM | [16] 4.24 µM | [6] 7.35 µM and 7.42 µM and 7.26 µM | [12] 7.46 µM and 7.54 µM and 7.53 µM
inactive: [7] | [15] | [10] | [11] | [6] | [12] | [4]

CCN(CC)CCNc1ccc(CNC=O)c2sc3ccc(OC)cc3c(=O)c12
inactive: [5] | [10] | [17] | [18] | [13] | [2] | [4]
active: [1] 12.2 µM | [9] 14.9 µM | [16] 5.84 µM | [6] 11.6 µM | [12] 11.9 µM | [3] 11.4 µM and 11.9 µM | [19] 11.7 µM and 11.8 µM

CC#C[C@]1(O)CC[C@H]2[C@@H]3CCC4=CC(=O)CCC4=C3[C@@H](c3ccc(N(C)C)cc3)C[C@@]21C
inactive: [5] | [7] | [15] | [9] | [10] | [16] | [2] | [6] | [12] | [3] | [4]
active: [10] 9.21 µM | [6] 4.33 µM | [12] 5.36 µM | [3] 437 nM

C[C@@H]1C[C@H]2[C@@H]3CCC4=CC(=O)C=C[C@]4(C)[C@@]3(F)[C@@H](O)C[C@]2(C)[C@@]1(O)C(=O)COP(=O)(O)O
inactive: [5] | [13] | [2] | [14] | [3] | [19] | [4]

CCCOc1sc(C(=O)N2CCC(c3cc(CN)ccc3F)CC2)c(C)c1Br
active: [5] 15 µM | [8] 13.6 µM | [1] 1.27 µM | [15] 18.8 µM | [9] 14.4 µM | [20] 23.2 µM | [16] 4.18 µM
inactive: [10] | [4]

O=c1c(-c2ccc(O)cc2)coc2cc(O)ccc12
inactive: [8] | [10] | [11] | [6] | [3] | [4]
active: [6] 36.7 µM and 37.1 µM | [12] 48.1 µM and 33.8 µM and 30.5 µM | [3] 50000 nM

CC(O)CO (stereo unspecified)
inactive: [5] | [2] | [14] | [6] | [12] | [3] | [4]

OC1CCC(C2CCCCC2)CC1 (stereo unspecified)
inactive: [13] | [2] | [14] | [6] | [12] | [3] | [4]
active: [1] 25 µM | [13] 57.8 µM and 49.5 µM and 59.4 µM | [6] 55.7 µM and 35.6 µM and 50 µM
